EPAC1 ag = EPAC1 (human) agonism; O95398; EPAC1 agonist qHTS, biochemical assay; response scale: 100% = response to 6.5 mM cAMP; Potency, µM (doses to about 154 µM), without a hit: at the highest dose activation, most hits filed as activators; actives 0.073% (n = 360,000); AID 720707; further: nearly all actives have a fitted effect of over 60% in size
Target sequence (O95398 whole entry, looked up): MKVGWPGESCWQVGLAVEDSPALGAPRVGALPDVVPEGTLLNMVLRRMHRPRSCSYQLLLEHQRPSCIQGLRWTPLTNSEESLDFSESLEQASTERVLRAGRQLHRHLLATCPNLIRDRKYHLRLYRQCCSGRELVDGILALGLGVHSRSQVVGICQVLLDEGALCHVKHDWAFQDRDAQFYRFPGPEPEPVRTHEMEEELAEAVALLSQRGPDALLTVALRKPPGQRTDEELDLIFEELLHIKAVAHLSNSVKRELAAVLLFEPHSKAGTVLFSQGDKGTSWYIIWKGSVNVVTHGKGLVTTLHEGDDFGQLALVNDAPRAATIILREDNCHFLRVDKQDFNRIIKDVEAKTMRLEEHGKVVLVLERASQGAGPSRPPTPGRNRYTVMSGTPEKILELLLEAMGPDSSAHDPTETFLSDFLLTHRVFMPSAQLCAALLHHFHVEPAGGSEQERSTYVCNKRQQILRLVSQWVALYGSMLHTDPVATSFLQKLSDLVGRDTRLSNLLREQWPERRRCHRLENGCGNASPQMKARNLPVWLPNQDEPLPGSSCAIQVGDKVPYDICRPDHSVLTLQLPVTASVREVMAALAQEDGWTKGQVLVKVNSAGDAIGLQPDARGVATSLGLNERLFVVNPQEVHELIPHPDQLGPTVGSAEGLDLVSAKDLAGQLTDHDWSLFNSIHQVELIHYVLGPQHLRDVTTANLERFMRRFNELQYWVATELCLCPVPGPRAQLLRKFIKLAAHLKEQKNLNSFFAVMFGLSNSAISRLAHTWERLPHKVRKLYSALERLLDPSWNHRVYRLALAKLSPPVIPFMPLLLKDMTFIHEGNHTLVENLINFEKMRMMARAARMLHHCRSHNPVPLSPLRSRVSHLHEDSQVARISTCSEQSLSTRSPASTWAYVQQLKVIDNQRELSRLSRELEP
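Compounds were pinned as a concentration titration into mixtures of EPAC1 (100 nM), BODIPY-GDP-loaded Rap1B (250 nM) and GDP (50 uM). After 5 min at room temperature, fluorescence was followed for 30 min; activity was scaled to 6.5 mM cAMP.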
B2AR arrestin = agonists driving beta-arrestin recruitment to human beta2-adrenergic receptor. P07550. beta-arrestin recruitment to beta2AR, cell-based reporter. Potency, µM (highest dose often 46.1 µM), for inactives: top-dose activation, most hits filed as activators. actives 0.02% (n = 330,000). AID 492947;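 further: 0% = DMSO controls and full agonism = EC100 isoproterenol or metaproterenol; nearly all actives have a fitted effect of over 65% in size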
EPAC1 antagonist = antagonists of human EPAC1. O95398. EPAC1 GEF assay, Rap1b-BODIPY-GDP exchange fluorescence. Potency, µM (top dose mostly 115 µM), inactives show at the top dose activity change, negative = inhibition, actives largely listed as inhibitors. actives 0.14% (n = 360,000). AID 720709;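 further: plate controls were vehicle for no effect and positive control for full effect; nearly all actives have a fitted effect of over 50% in size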
EPAC2 agonist = EPAC2 (human) agonism; actives 0.079% (n = 360,000); EPAC2 activation, biochemical qHTS; response scale: 100% = 6.5 mM cAMP response; Potency, µM (titrated, usually from 154 µM), inactives show at the top dose activation, usual class: activators; Q8WZA2; further: nearly all actives have a fitted effect of over 50% in size
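Fluorescence exchange assay: 100 nM EPAC2 with 250 nM RAP1B-BODIPY-GDP and 50 uM GDP; compounds tested as a concentration-titration series (qHTS). Loss of Rap1-bound BODIPY-GDP fluorescence read at 480/540 nm; data normalized to 6.5 mM cAMP.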
EPAC2 antagonist = EPAC2 (human) antagonism; Q8WZA2; Potency, µM (doses to about 114 µM), for the others: top-dose activity, negative = inhibition, usual class: inhibitors; actives 0.18% (n = 360,000); EPAC2 GEF exchange of Rap1B-BODIPY-GDP, fluorescence; further: on the % scale 0 is the no-effect control and ±100 the full control effect; nearly all actives have a fitted effect of over 45% in size
* hit, by the source's call; i = inactive; ? = inconclusive; . = not tested or not shown. Only some compounds are listed: those with a hit (about 0.4% of all), similar ones and a draw of the others. The call rests on the fitted dose curve; in most records, active means well fitted curve in the direction sought with a large enough effect; inconclusive means small, poorly fitted or top-dose-only effect, or another doubt; inactive means no such curve, though single readings can be large; an effect the other way counts as inactive or inconclusive. Potency means the concentration at half of the fitted maximal effect.

SMILES	EPAC1 ag	B2AR arrestin	EPAC1 antagonist	EPAC2 agonist	EPAC2 antagonist
CCOC(=O)CC(=O)CSc1nc(CC)c(C)cc1C#N	3%	-1%	-19%	23%	1%
Cc1cccc(C)c1-n1cccc1/C=C1\SC(=S)N(c2cccc(C(=O)O)c2)C1=O	1%	0%	50µM*	-4%	?
COC(=O)[C@@]12C[C@@H](CC(=O)N3CCOCC3)C(=O)N(CCc3ccc(OC)c(OC)c3)C1=CCC(C)(C)C2	10%	.	8%	1%	-6%
COCOCCn1cc(CN2CCS(=O)(=O)N(Cc3ccc(-c4ccc(C)cc4)cc3)C(CC(C)C)C2=O)nn1 (stereo unspecified)	-18%	.	-9%	10%	?
N#C/C(=C/c1ccc(N2CCOCC2)o1)c1nc2ccccc2[nH]1	89µM*	0%	-7%	100µM*	46%
CC1=NN(C(N)=S)C(=O)C1N=Nc1ccccc1O (stereo unspecified)	13%	0%	-31%	14%	-4%
CN1OC[C@@H]2CN(C(=O)CCc3ccccc3)[C@H](c3ccccc3Br)C[C@@H]21	2%	.	10%	8%	22%
COc1ccccc1NC(=O)c1sc2nc(Cc3ccccc3)cc(C(F)(F)F)c2c1N	2%	0%	-9%	-6%	79µM*
COc1cccc(NS(=O)(=O)c2ccc3c(c2)C2C=CCC2C(c2ccc(C(=O)O)cc2)N3)c1 (stereo unspecified)	-7%	0%	50µM*	-4%	3%
COc1ccc(-c2nc3n(c(=O)c2C#N)CCS3)cc1	3%	-1%	?	13%	-4%
O=c1[nH]cc(N=Cc2cc(Cl)cc(Cl)c2O)c(=O)[nH]1	100µM*	0%	-6%	-8%	-17%
C/C(=N/NS(=O)(=O)c1ccc(Cl)cc1)c1cccc(O)c1	-2%	0%	2%	-1%	-3%
O=C1C=C(NCCc2cc(Br)c(O)c(Br)c2)C(=O)c2ncccc21	15%	.	50µM*	-1%	79µM*
Cc1cc(C=C2C(=O)c3ccccc3C2=O)c(C)n1-c1ccc(Cl)cc1	-8%	0%	0%	-176%	79µM*
O=C(Cn1ccnc1[N+](=O)[O-])N(CCO)CCO	3%	.	4%	7%	-1%
COc1cc(/C=C2\SC(=S)N(CC(=O)O)C2=O)ccc1OS(=O)(=O)c1ccc(C)cc1	-11%	-1%	89µM*	-12%	?
Cc1cccc(N2C(=O)c3cccc4cccc(c34)C2=O)c1	-6%	0%	-1%	-2%	5%
COc1cc(/C=C2/SC(=S)N(C)C2=O)ccc1OC(=O)c1ccco1	4%	-1%	13%	12%	-4%
CC(=O)Oc1ccc2c(c1)Oc1cc(OC(C)=O)ccc1C21OC(=O)c2ccccc21	.	0%	?	i	40µM*
COc1cc(OC)cc(C(=O)Oc2c(CN3CCOCC3)cc(Cl)c3cccnc23)c1	3%	4µM*	-20%	15%	3%
CC(C)c1ccc(NC(=O)CN2CCN(C(=O)C3CCCO3)CC2)cc1 (stereo unspecified)	2%	0%	-6%	6%	4%
CN(C)c1ccc(/C=C(/C#N)C(=O)Nc2nc3c(s2)CCN(Cc2ccccc2)C3)cc1	19%	.	3%	100µM*	89%
CC(C)CCN1C(=O)c2cccc3c(N)ccc(c23)C1=O	71µM*	.	25%	?	38%
O=C1NN(c2ccc(F)c(Cl)c2)C(=O)/C1=C\c1cccc(OC(=O)c2cccs2)c1	-13%	0%	35µM*	5%	1%
Cc1ccc(C2=NC(=O)/C(=C/c3cc(O)c(O)c(Br)c3)S2)cc1	2%	-1%	10µM*	-1%	-22%
SMILES	EPAC1 ag	B2AR arrestin	EPAC1 antagonist	EPAC2 agonist	EPAC2 antagonist
COc1ccc(/C(O)=C/C(=O)C(=O)NNC(=O)C(O)(c2ccccc2)c2ccccc2)cc1	7%	0%	40µM*	3%	1%
O=C(O)CN1C(=O)/C(=C\c2ccccc2OCc2ccc(Cl)cc2Cl)SC1=S	5%	0%	?	-1%	?
O=C(O)C1Nc2c(Cl)cc(Cl)cc2C2C=CCC12 (stereo unspecified)	5%	-1%	18µM*	1%	-2%
CCCN1C(=O)S/C(=C/c2ccc(N3CCOCC3)o2)C1=O	79µM*	5%	42%	112µM*	22%
Cc1cccc(N2C(=O)c3cccc4c(N)ccc(c34)C2=O)c1	89µM*	10%	292%	100µM*	276%
O=C1NNC(c2ccccc2)=N/C1=C\c1ccccc1Cl	2%	-1%	40µM*	26%	?
Cc1ccc2[nH]c(CCN(C)C)c(CN3CCOCC3)c2c1	-12%	0%	16%	-5%	2%
O=C(NC1(O)C(=O)c2ccccc2C1=O)c1c(Cl)cccc1Cl	-3%	-1%	50µM*	29%	?
CCCS(=O)(=O)NC(=O)C1(C)CCN1C(=O)Cc1ccc(Cl)cc1Cl (stereo unspecified)	0%	.	-12%	-1%	6%
CC[C@H]1C(c2ccc(F)cc2)=NN(c2ccccc2)[C@@H]1CO	-14%	-1%	-14%	3%	50µM*
O=C(O)CN(CCc1ccccc1)S(=O)(=O)c1ccccc1	15%	0%	-19%	4%	-1%
Cc1cccc(N2C(=O)c3cccc4c(N(C)CCO)ccc(c34)C2=O)c1	112µM*	1%	49%	100µM*	72%
Cc1ccccc1[C@@]1(C)ON(c2ccccc2C(F)(F)F)C1=O	1%	0%	5%	4%	?
N#Cc1c(-c2ccc(Cl)cc2)cc(-c2ccccc2)nc1SCC(=O)O	8%	0%	-27%	2%	-3%
CN(N=Nc1cccc([N+](=O)[O-])c1)c1ccccc1	27%	0%	-5%	4%	-14%
N#C/C(=C\c1ccc(Sc2nc3ccccc3[nH]2)o1)c1ccccc1	21%	0%	-7%	7%	1%
Cc1ccc(/C=C/C(=O)Oc2ccc(C#N)cc2)o1	.	0%	.	.	.
C=CCOc1ccc(/C=C2\SC(=S)N(NS(=O)(=O)c3ccc(C)cc3)C2=O)cc1	-5%	0%	50µM*	-8%	-26%
Cc1ccc(CN(C)C(=O)CN2C(=O)NC3(CCCc4ccccc43)C2=O)c(C)c1 (stereo unspecified)	0%	-1%	-12%	6%	-21%
O=c1c(/C=C(\O)c2ccc(F)cc2)nc2ccccc2n1-c1ccccc1	23%	0%	13%	100µM*	100%
Cn1c(NCc2ccccc2F)nc2cc(-c3cccc(C(F)(F)F)c3)sc2c1=O	6%	.	0%	-10%	-1%
CC(C)CN1CC(C)C(=O)N(c2ccccc2)C1=O (stereo unspecified)	-9%	.	4%	-14%	-21%
CC(C)=C1C(=O)NN(c2ccc(F)c(Cl)c2)C1=O	11%	0%	-6%	4%	-3%
